Bioassay records (PubChem BioAssay)
Sampled rows, rich in hits. Any-hit rate of the full collection: about 0.86%.
CDC25B-CDK2 inh: human CDC25B-CDK2/CyclinA binding inhibition | P30305+P24941 | HTRF CDC25B-CDK2/CyclinA binding, anti-His/anti-Flag; active compounds read high | z-score (no concentration beside the values) | 94,000 tested, 0.72% active; in the data active means z-score above about 3.2
HIV TAR-Tat: HIV-1 TAR-Tat binding disruption; 100,000 tested, 0.6% active; z-score (no concentration beside the values); HIV-1 TAR RNA, Tat peptide displacement FRET; active compounds read high; active means z-score of 3 or more in at least 2 runs
The depositor's hits bear a star; . = no result shown.

SMILES | CDC25B-CDK2 inh | HIV TAR-Tat
N#CC1=C2SCN(Cc3ccco3)CN2C(=O)CC1c1cccc(F)c1 (stereo not drawn) | 0.33 | -1.24
O=C(c1cnc2cc(-c3ccccc3)nn2c1)c1cc(Br)ccc1O | -0.74 | -0.18
CCOC(=O)c1ccc2c(c1)[C@@H]1C=CC[C@@H]1[C@H](c1ccc(C(=O)OC)cc1)N2 | 0.35 | 0.76
COc1ccc(Cl)c(Cn2cnc3c2c(=O)n(C)c(=O)n3C)c1 | -0.26 | .
COc1cc(C(=O)Nc2ccccc2SCCC#N)cc(OC)c1OC | 0.31 | .
Cc1ccc(SCc2cc(=O)n3c(C)csc3n2)cc1 | -0.47 | 0.45
N[C@@H](Cc1ccc([N+](=O)[O-])cc1)C(=O)O | -1.48 | .
COc1ccccc1C1CC(=O)N2CN(Cc3ccco3)CSC2=C1C#N (stereo not drawn) | 2.43 | -0.77
C=CCNC(=O)Nc1ccc2nc(-c3ccccc3)c(-c3ccccc3)nc2c1 | -0.53 | .
COCCCNc1ncnc2c1sc1nc3c(cc12)COC(C)(C)C3 | . | 0.57
COC(=O)C1=C(OC(=O)COc2ccc(C)cc2)c2ccccc2S(=O)(=O)N1C(C)C | -1.1 | 0.68
Cc1cccc(N2CSC3=C(C#N)C(c4ccccc4Cl)CC(=O)N3C2)c1 (stereo not drawn) | 0.48 | 0.81
COc1ccc(C(=O)Cn2c3ccccc3n3nc(-c4ccco4)nc23)cc1 | -5.39 | 7.1*
Cc1ccc2[nH]c(=O)c(NS(=O)(=O)c3ccccc3)c(-c3ccccc3)c2c1 | -0.14 | .
O=C(Nc1ccc2snnc2c1)NC1CCCCC1 | -2.01 | -0.4
CCc1cccc2c1N[C@@H](c1ccc(C(=O)O)cc1)[C@H]1CC=C[C@@H]21 | -0.09 | .
O=c1cc(CSc2ccc(Cl)cc2)nc2sc(-c3ccco3)nn12 | -2.17 | 1.61
O=C(NC(=S)Nc1ccc(-c2nc3ccccc3o2)c(O)c1)c1ccc(Cl)cc1 | -2.41 | .
COc1cccc(C2CC(=O)N3CN(c4ccc(Br)cc4)CSC3=C2C#N)c1OC (stereo not drawn) | 5.94* | -3.15
Cc1cc2c(NC(=O)c3ccccc3C(=O)O)cccc2nn1 | 21.4* | .
COCc1c(Br)c(C)nc2sc3c(=O)n(-c4ccc(F)cc4)nnc3c12 | -0.51 | 0.43
O=C(Nc1ccc(F)cc1)Nc1nnc(Cc2ccc(Cl)c(Cl)c2)s1 | -4.19 | .
FC(F)(F)C(=C(N=C(Cl)SOCc1ccccc1)C(F)(F)C(F)(F)F)C(F)(F)F | 3.15 | .
Cc1occc1-c1nnc(SCC(=O)c2ccc(Cl)cc2)o1 | 0.95 | -2.33
COc1ccccc1/C=C/c1nn2c(Cc3ccccc3)nnc2s1 | 0.3 | 2.51
SMILES | CDC25B-CDK2 inh | HIV TAR-Tat
CCN1C(=O)C(Cc2nc3ccccc3c(=O)n2-c2ccc(Cl)cc2)c2ccccc21 (stereo not drawn) | -2.47 | 0.81
Cc1cccc(C2Nc3cccc4cccc(c34)N2)c1 | 0.56 | 4.32
Cn1c(C(=O)NCc2ccco2)cc2oc3ccccc3c21 | -4.61 | .
Cc1ccc(N2C(=O)C3N=NN(Cc4ccc(Cl)cc4)C3C2=O)cc1C (stereo not drawn) | -0.17 | 0.03
CCc1cc2c3c([nH]c2cc1S(=O)(=O)Nc1ccc(F)cc1F)CCCC3=O | . | 0.42
COc1cccc2oc(-c3ccccc3)cc(=O)c12 | . | 1.42
O=C(NCC(c1cccs1)S(=O)(=O)c1ccc(Cl)cc1)C1CCCCC1 (stereo not drawn) | . | 0.6
O=C(CN1C(=O)COc2ccc(S(=O)(=O)N3CCCCC3)cc21)N1CCc2ccccc2C1 | . | 0.06
CC(CC(=O)NCc1ccco1)CC1=NS(=O)(=O)c2ccccc2N1 (stereo not drawn) | . | 9.47*
CCC1=NN(c2ccccc2)C(=O)C1 | 10.1* | -0.73
O=c1ccc2cc(O)c(O)cc2o1 | . | 25.3*
O=C(CSc1nc2ccccc2c(=O)[nH]1)Nc1cccc(Cl)c1 | . | 1.84
COC(=O)c1c(SCC(=O)Nc2ccc(F)c(F)c2)[nH]c2ccc(Cl)cc2c1=O | . | -0.18
Cc1c(C(=O)N(Cc2ccc(N(C)C)cc2)CC2CCCO2)oc2ccc(F)cc12 (stereo not drawn) | 0.8 | -0.62
CN1CCN(c2cc(NCCN3CCCC3)c3c4c(onc24)-c2ccccc2C3=O)CC1 | -2.16 | -3.53
COc1ccc(Cc2nnc3sc(/C=C/c4ccco4)nn23)cc1 | 2.15 | 8.35*
CC1=C(c2ccccc2)S(=O)(=O)NC1=NCc1ccc(Cl)cc1 | -1.53 | -1.52
Cc1ccc(S(=O)(=O)N(Cc2nc(-c3ccccc3)no2)C(C)C)cc1 | -1.28 | -0.68
C[C@H]1c2cccc(O)c2C(O)=C2C(=O)[C@]3(O)C(O)=C(C(N)=O)C(=O)[C@@H](N(C)C)[C@@H]3[C@@H](O)[C@@H]21 | -0.66 | 23.7*
COc1ccc2c(c1)Cc1sc(NC(=O)c3ccc(OC)c(OC)c3)nc1-2 | 18.7* | -0.93
CCC(=O)Nc1nc2c(s1)CC(C)CC2 (stereo not drawn) | -0.14 | 1.17
O=C1CC(c2ccccc2Cl)C2=C(CC(c3ccccc3Cl)CC2=O)N1 (stereo not drawn) | 3.05 | 15.1*
CCN1CCN(C(=O)c2c(C)oc3c2cc(OC(C)=O)c2ccccc23)CC1 | 7.69* | -2.29
CCc1nnc(NC(=O)C(=O)c2cc(C)n(-c3ccc(F)cc3)c2C)s1 | -2.82 | 2.32
O=C(c1cccn1-c1nnc(N2CCCCC2)s1)N1CCN(c2ccc(F)cc2)CC1 | . | 1.08
SMILES | CDC25B-CDK2 inh | HIV TAR-Tat
Cc1cc2n(n1)CCC(=O)N2C(C)C(=O)NCCc1cccs1 (stereo not drawn) | . | 2.84
CN(C)c1cccc2c1c(NC(=O)c1cc(Cl)sc1Cl)nn2C | 12.8* | .
Nc1ccccc1SC/C=C/CSc1ccccc1N | 14.9* | .
CCc1ccc(Nc2c(-c3ccc4c(c3)SCC(=O)N4)c(=O)c2=O)cc1 | . | 1.52
Cc1c(C(=O)O)sc2ncnc(NCc3ccc4c(c3)OCO4)c12 | . | 5*
O=C(O)c1cc(N2CCN(Cc3ccccc3)CC2)nc2ccccc12 | . | 2.69
O=C(Nc1ccc(Br)cn1)C1=Cc2sc3c(c2CS1)CCCC3 | . | -4.02
NC(N)=NS(=O)(=O)c1ccc(N/C=C\C(=O)c2ccc3ccccc3c2)cc1 | 17.6* | .
CCC1CCCCN1c1c(-c2ccc(C)cc2)c(=O)c1=O (stereo not drawn) | . | 3.1
COc1ccc(C2CC(=O)N3CN(c4ccc(Br)cc4)CSC3=C2C#N)cc1OC (stereo not drawn) | 5.59* | -0.65
CC1CCCN(CCNc2cc(N(C)C)c3noc4c3c2C(=O)c2ccccc2-4)C1 (stereo not drawn) | -2.08 | 9.33*
CS(=O)(=O)Nc1ccc(-c2noc(COc3ccc(F)cc3)n2)cc1 | . | 0.86
Cc1ccc(Cn2c(/C=C/c3ccco3)nc3ccccc32)cc1 | 3.56* | -0.25
NC(=O)CN1C(=O)C(O)(CC(=O)c2ccc(F)cc2)c2ccccc21 (stereo not drawn) | 16.1* | -0.04
CCc1cc(=O)oc2cc(C)c3c(C)c(C)oc3c12 | -1.05 | .
Cc1nc(SCCc2ccccc2)cc(-c2ccccc2)n1 | -0.19 | 0.3
COC(=O)c1ccc2c(c1)C1C=CCC1[C@@H](c1ccc(C(=O)O)cc1)N2 (stereo partly drawn) | -1.21 | 7.39*
CCOc1ccc(S(=O)(=O)N(C(=O)c2ccco2)c2cc3sc(=O)oc3c3ccccc23)cc1 | -0.58 | 0.98
C[Si](C)(C)OC(=O)/C=C\C(=O)O[Si](C)(C)C | 6.07* | .
CCC(=O)N1c2ccccc2CC1C(=O)NC (stereo not drawn) | . | 1.53
